TSHR antag: human thyrotropin receptor antagonism; P16473; 0.2% of 330,000 active; AID 504810; activity change, negative = inhibition, % at 11.5 µM; TSHR-expressing cells, TSH-stimulated cAMP HTRF, 2 h; hits give low values;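 active = activity change below a set negative limit, meaning inhibition stronger than a set level, cut at about -70% in these data; inconclusive = activity change between two set negative limits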; note: % is set by controls: 0 for no effect and ±100 for the full control effect
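Antagonism was scored as loss of TSH-driven cAMP in TSHR cells, stimulated with 4nM TSH (EC80) for 2 hours at 37 deg C and detected by homogeneous HTRF competition immunoassay.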
CtBP-E1A blk: blocks the CtBP interaction with E1A | AID 651724 | AlphaScreen GST-E1A/His-CtBP binding, 1536-well; hits give low values | activity change, % (no concentration beside the values) | 0.49% of 340,000 active; note: % is set by controls: 0 for no effect and ±100 for the full control effect
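AlphaScreen with 125 nM GST-E1A and 125 nM His-CtBP (5X stocks) in Tris pH 8.0, 300 mM NaCl, BSA, Tween 20, TCEP. Compounds preincubated 2 h at 37 deg C, then glutathione donor/nickel acceptor beads added for 1 h at 37 deg C in dark.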
Six1-Eya2 inh: inhibitors of human Six1/Eya2 interaction | Q15475+O00167 | AlphaScreen GST-Six1/His-Eya2 binding, biochemical; hits give low values | activity change, % (concentration not given with the values) | 0.56% of 360,000 active; note: % is set by controls: 0 for no effect and ±100 for the full control effect
Target sequence (O00167 whole entry, looked up): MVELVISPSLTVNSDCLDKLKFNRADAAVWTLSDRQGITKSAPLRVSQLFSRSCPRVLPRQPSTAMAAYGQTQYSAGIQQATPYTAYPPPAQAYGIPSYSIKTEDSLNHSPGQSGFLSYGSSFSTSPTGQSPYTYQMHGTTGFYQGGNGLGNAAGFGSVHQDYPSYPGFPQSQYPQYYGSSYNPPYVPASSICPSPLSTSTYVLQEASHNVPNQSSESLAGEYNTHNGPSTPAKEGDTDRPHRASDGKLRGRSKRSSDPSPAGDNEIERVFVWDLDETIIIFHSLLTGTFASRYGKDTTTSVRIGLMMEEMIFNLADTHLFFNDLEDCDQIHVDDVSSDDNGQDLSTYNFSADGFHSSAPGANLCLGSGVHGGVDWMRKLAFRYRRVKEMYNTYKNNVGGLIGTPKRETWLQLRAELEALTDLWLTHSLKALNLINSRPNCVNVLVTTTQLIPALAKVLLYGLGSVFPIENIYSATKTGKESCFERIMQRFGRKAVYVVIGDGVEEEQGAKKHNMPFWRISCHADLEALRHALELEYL
Target sequence (Q15475 whole entry, looked up): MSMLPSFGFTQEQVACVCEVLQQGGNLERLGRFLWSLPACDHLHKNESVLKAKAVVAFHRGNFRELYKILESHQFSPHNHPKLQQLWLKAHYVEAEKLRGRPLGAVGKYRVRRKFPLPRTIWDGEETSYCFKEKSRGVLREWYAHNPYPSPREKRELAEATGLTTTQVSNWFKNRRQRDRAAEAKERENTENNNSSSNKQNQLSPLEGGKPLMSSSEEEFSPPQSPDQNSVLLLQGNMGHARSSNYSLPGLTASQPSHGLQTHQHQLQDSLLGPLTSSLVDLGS
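AlphaScreen with GST-Six1 and His-Eya2 (5X mix: 250 nM and 500 nM), glutathione donor and nickel acceptor beads; buffer 50 mM Tris pH 8.0, 300 mM NaCl, 1 mM TCEP; 1 h at 37 C in the dark.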
BCR signal inh: chronic active BCR signaling inhibition | ABC-DLBCL IkBa-CBG/CBR reporter, luminescence ratio, 4 h | Potency, µM (highest dose often 46.1 µM), inactives show at the highest dose activity change, negative = inhibition, most hits filed as inhibitors | 0.05% of 340,000 active | AID 493014; active = well fitted inhibition curve with a large enough effect in the signal ratio, with a control signal flat, not every such curve was filed as active; inconclusive = small, poorly fitted or top-dose-only effect, or effect the other way, or a change in a side signal; the % refers to the signal ratio;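 note: potency is the fitted concentration of half-maximal effect; plate controls were basal doxycycline-induced cells for no effect and cells given 10 µM MG132 for full effect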
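TMD8 ABC-DLBCL cells carrying doxycycline-inducible green luciferase fused to IkappaBalpha plus unfused red luciferase were exposed to compounds (up to 46 uM) for 4 hrs at 37C. Activity came from the overlap-corrected green/red luminescence ratio.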
S-ASM inh: inhibitors of human secretory acid sphingomyelinase. 0.006% of 340,000 active. P17405. AID 504937. placental ASM, HMU-PC fluorogenic substrate, 60 min. Potency, µM (doses to about 57.5 µM), for inactives: at the top dose activity change, negative = inhibition, most hits filed as inhibitors; active = well fitted inhibition curve with a large enough effect; inconclusive = small, poorly fitted or top-dose-only effect; inactive = no such curve, though single readings can be large or run the other way; note: potency is the fitted concentration of half-maximal effect
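Fluorogenic HMU-PC substrate (9 uM final) is turned over by placental ASM in 60 min at 37 C after a 10 min compound preincubation. Reaction ended by alkaline stop (pH 10), with fluorescence read at 386/447 nm.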
* hit, by the source's call; u = inconclusive; x = no result shown; [ ] = another dose, or the depositor's remark. Only some compounds are listed: those with a hit (about 0.85% of all), similar ones and a draw of the others. Cut-off read from the data, not from the text of the source, unless noted: active = activity change below about -65%; inconclusive = mostly about -30% to -63%; inactive = weaker than that.

SMILES | TSHR antag | CtBP-E1A blk | Six1-Eya2 inh | BCR signal inh | S-ASM inh
COc1ccccc1NCc1nnc2n1CCCCC2 | x | x | x | 0% | x
CCOC(=O)c1cnc(Cc2ccccc2)[nH]c1=O | 13 | -1 | 7 | 7% | 2%
Cc1[nH]c(=O)[nH]c(=O)c1/C=N\NC(=O)CCc1ccc(OC(C)C)cc1 | 10 | x | x | 2% | x
CCOC(=O)Cc1nnc(NC(=O)c2ncn[nH]2)s1 | -1 | -71* | u | 5% | 5%
O=C(Nc1ccc2c(c1)N(C1CCCC1)C(=O)c1ccccc1S2)c1ccc(F)cc1 | x | x | x | 13% | x
COc1ccc(C(=O)/C=C/c2ccc(N(C)C)cc2)c(OC)c1 | -2 | -2 | 21 | u | 60%
CCN(C(=O)CSc1nnc(-c2ccccc2)o1)c1c(N)n(Cc2ccccc2)c(=O)[nH]c1=O | -109* | -3 | 3 | 7% | 2%
CCN(CC)S(=O)(=O)c1ccc2c(c1)N(CC(=O)N1CCN(c3cccc(Cl)c3)CC1)C(=O)CO2 | x | x | x | 21% | x
O=[N+]([O-])c1ccc(C[n+]2cccc3ccc4cccnc4c32)cc1 | 26 | -89* | -90* | u | -1%
O=Cc1ccccc1OCCCOc1cccc2cccnc12 | 7 | x | 2 | u | 6%
CCOc1ccc(-c2noc(CCC(=O)NCCc3ccccc3)n2)cc1OC | 3 | -65* | 7 | -2% | 1%
Nc1nc(SCC(=O)N2CCN(c3ccccc3)CC2)n[nH]1 | 1 | -1 | -1 | 3% | -3%
Cc1c(C(=O)NCc2cccc(Cl)c2)sc2ncnc(N(C)C3CCCCC3)c12 | x | x | x | 33% | x
COc1ccc(NC(=S)NNC(=O)c2nnn(-c3ccccc3)c2C)cc1 | -8 | 7 | -78* | -1% | 1%
CCCCC[C@]12Cc3ccccc3C(O1)C1=C(CC(C)(C)CC1=O)O2 | x | x | x | 0%[9.22 µM] | x
Nc1ccn(Cc2ccccc2F)n1 | -72* | 5 | 5 | 5% | -4%
O=c1cc2c(=O)oc3cc(O)c(O)oc3c2c(O)c1O | -2 | -23 | -78* | -1% | -2%
c1ccc(-c2nc(NCCCn3ccnc3)c3oc4ccccc4c3n2)cc1 | -30 | -68* | u | u | -2%
c1ccc(Oc2nc(-c3ccccn3)nc3ccccc23)cc1 | 0 | -94* | -79* | u | 0%
CSC1=NSC2=NC(=O)/C(=C\c3coc4ccccc4c3=O)C(=N)N12 | -91* | -2 | -28 | u | 10%
COc1ccc2c(c1)C(C)=CC(C)(C)N2S(=O)(=O)c1ccc(NC(C)=O)cc1 | -5 | 0 | -9 | 4.5µM* | 1%
Cc1cccc2cc(/C=N/NC(=O)c3ccncc3)c(Cl)nc12 | -5 | 1 | -9 | 6% | 0%
Oc1ccc(/C=N/Nc2nn3cnnc3c3ccccc23)cc1 | 2 | -90* | -89* | u | -3%
COC(=O)c1nc2n(n1)C(c1cccc(Cl)c1)C1=C(CCCC1=O)N2 (stereo not drawn) | -85* | 4 | 4 | -1% | 12%
O=C(CNc1ccc(F)cc1)N/N=C/c1c(O)ccc2ccccc12 | -3 | u | -16 | -9% | 32%
SMILES | TSHR antag | CtBP-E1A blk | Six1-Eya2 inh | BCR signal inh | S-ASM inh
O=C(NCc1ccccc1Cl)c1ccc(CSCc2cccc(F)c2)o1 | x | x | x | 5% | x
COc1ccc(C(=O)COC(=O)C2CC3CCCC(C2)C3=O)cc1Br (stereo not drawn) | 6 | 7 | -3 | 1% | -4%
Cc1cc2nc3c(=O)[nH]c(=O)[nH]c3nc2c([N+](=O)[O-])c1N | 15 | -82* | -84* | 1% | 7%
O=C1c2ccccc2C(=O)c2c(NCCc3ccc(O)cc3)ccc(NCCc3ccc(O)cc3)c21 | -17 | x | x | x | x
Cc1ccccc1NC(=O)CN(C)S(=O)(=O)c1cccc2nsnc12 | x | x | x | -11% | x
CC1=CC(C)(C)N(S(=O)(=O)c2ccc(F)cc2)c2ccc(C)cc21 | -8 | 23 | 9 | u | -3%
COc1ccccc1CNC(=O)CCC1N=C2c3ccccc3N=C(SCC(N)=O)N2C1=O (stereo not drawn) | x | x | x | 22% | x
O=C(NCC1CCCO1)C(=O)N/N=C/c1ccc(O)c(Cl)c1 (stereo not drawn) | -3 | 1 | 3 | -1% | 1%
Oc1c(CN2CCCCC2)ccc2cccnc12 | x | -93* | -80* | x | -2%
Cc1csc(CNc2ncnc3ccc(-c4ccc5c(ccn5C)c4)cc23)c1 | -7 | x | x | 10% | x
CC1=CC(=O)C=C(C)C1=NOS(=O)(=O)c1ccccc1 | u | -7 | 7 | u | -1%
O=C1C(NS(=O)(=O)c2ccc(Br)cc2)=C(N2CCCCC2)C(=O)c2ccccc21 | -10 | x | u | 6% | -11%
COc1ccccc1CNS(=O)(=O)c1ccc(-n2cccn2)cc1 | -111* | 8 | -1 | 3% | -1%
Oc1ccc(CNc2cccc(F)c2F)c2cccnc12 | -10 | x | x | u | x
CN(C)c1nc(-c2ccccn2)nnc1-c1ccccc1 | 1 | -96* | -92* | -6% | 0%
Cn1c(SCC(=O)N2CCOCC2)ncc(C(=O)Nc2ccc(F)cc2)c1=O | x | x | x | -14% | x
CCCc1cnc2c(c1SCC(=O)N1CCC(C)CC1)c(=O)n(C)c(=O)n2C | x | x | x | 10% | x
CN1CCN(C(c2ccc(F)cc2)c2ccc3cccnc3c2O)CC1 (stereo not drawn) | x | x | -6 | x | 2%
COc1ccc(-c2cc(-c3ccccc3)nc(N)n2)c(O)c1 | x | -25 | -77* | x | -11%
CC(=O)N/N=C/c1cc(C)n(-c2ccc(Br)cc2)c1C | -9 | 4 | -19 | 1% | 0%
Cc1cccc(C(=O)N2CCc3cc(CNC(=O)c4ccc(Br)o4)ccc32)c1 | x | x | x | -3% | x
COc1ccc(-c2c(C)[nH]n3c(=O)c(Cc4ccccc4)c(C)nc23)cc1OC | 2 | u | -67* | -1% | -2%
COc1cccc(CNC(=O)CN2C(=O)N(c3c(C)cccc3C)S(=O)(=O)c3ccccc32)c1OC | x | x | x | 1% | x
Cc1ccc(CNC(=O)CSc2nnc3c(n2)[nH]c2ccccc23)cc1 | -82* | 2 | -5 | -1% | -2%
Cc1ccc(C(=O)Sc2cccccc2=O)cc1 | 15 | -89* | -77* | u | -4%
COCCCNC(=S)NNC(=O)c1ccccn1 | -5 | -87* | -93* | -4% | 2%
CCOC(=O)Cc1c(C)nc2c(-c3ccccc3)c(-c3ccccc3)[nH]n2c1=O | -14 | u | -75* | 4% | -2%
Cc1cccc(-c2ccc3ncnc(NCc4cccc(F)c4)c3c2)c1 | 19 | x | x | 0% | x
C=CCN=C1N[C@@H](c2ccc(Br)cc2)C(C(=O)OC)=C(C)N1Cc1ccccc1 | 13 | x | x | u | x
Nc1nc2nc[nH]c2c(=O)[nH]1 | -71* | 4 | 5 | -3% | -1%

Screening data (PubChem BioAssay)
